The source of these data is PubChem BioAssay (EPA / NIEHS).

SMILES strings stand for the structures. Active and inactive are the calls of the source. The calls were made as follows: active = hit-call score of the fitted dose curve at least 0.9, where 1 is the maximum; inactive = score below 0.9.

The nature of this test: ATG_FoxO_CIS: Attagene CIS-FACTORIAL HepG2 Assay for human Forkhead box O (FoxO) (AID 2282943). Conditions: HepG2 Attagene cis-reporter, FoxO element, mRNA; actives raise or lower the signal. Here is the method:
ATG_CIS is a cell-based, multiplexed-readout assay that uses HepG2, a human liver cell line, with measurements taken at 24 hours after chemical dosing in a 24-well plate.ATG_FoxO_CIS is one of 52 assay component(s) measured or calculated from the ATG_CIS assay. It is designed to make measurements of mRNA induction, a form of inducible reporter, as detected with fluorescence intensity signals by Reverse transcription polymerase chain reaction (RT-PCR) and Capillary electrophoresis technology.Data from the assay component ATG_FoxO_CIS was analyzed into 1 assay endpoint. This assay endpoint, ATG_FoxO_CIS, was analyzed with bidirectional fitting relative to DMSO as the negative control and baseline of activity. Using a type of inducible reporter, measures of mRNA for gain or loss-of-signal activity can be used to understand the reporter gene at the transcription factor-level as they relate to the gene FOXO1 and FOXO3. Furthermore, this assay endpoint can be referred to as a primary readout, because this assay has produced multiple assay endpoints where this one serves a reporter gene function. To generalize the intended target to other relatable targets, this assay endpoint is annotated to the dna binding intended target family, where the subfamily is forkhead box protein.
Human liver HepG2 cells are transiently transfected with multiple reporter transcription units (MRTUs) in 6-well plates using FuGene 6 reagent (Roche; 3 ml FuGene/1 mg DNA). The MRTU constructs are regulated by a cis-regulating element (promoter). […] A major difference between the CIS and TRANS system is that in CIS activities of endogenous TFs are measured, whereas the TRANS assay evaluates changes in activities of exogenous, chimeric NR-Gal4 proteins. […] At the end of 24 hour incubation, total RNA was isolated using TriZol reagent (Invitrogen). The isolated RNA is then reverse-transcribed using oligo(dT) primer and Mo-MLV reverse transcriptase (Invitrogen) with DNAse I (Ambion) treatment for 30 min. The one-tenth of the produced cDNA was amplified by PCR using Taq DNA polymerase (Invitrogen) and two reporter sequence-specific primers. The PCR products were fluorescently labeled by primer extension with 6-arboxyfluorescein (6-FAM) 5'-labeled reporter sequence-specific primer (2 min at 95 C, 20 s at 68 C and 10 min at 72 C) and these products were digested with 5U of HpaI (New England Biolabs) for 2h at 37 C. The fragments were purified using Qiaquick PCR columns (Qiagen), analyzed on an ABI 3130xL genetic analyzer (Applied Biosystems) with peak positions identified by using a set of X-rhodamine (ROX)-labeled MapMarker1000 molecular weight standards (BioVentures). The raw capillary electrophoresis data was processed using Attagraph software (Attagene).
Consider `CC(CC=O)CC(C)(C)C` (stereo not given), for which the outcome was inactive. Turning to `COC(=O)CC(C)CCC=C(C)C` (stereo not given), the molecule was classed as inactive. Still for that read-out and setting: in the case of `CCCCOCCOC(=O)COc1ccc(Cl)cc1Cl` it was “inactive”; in that of `Oc1ccc(-c2ccccc2)c(Cl)c1`, “inactive”; in that of `CCC(C)C(=O)OC` (stereo not given), “inactive”. Consider `CCCc1ccc(O)c(OC)c1`, for which the molecule was classed as inactive. With `CCCCCOC(=O)CCCCC`, the result was inactive. Same read-out and setting: the same measure for `COC(C=C(C)CCC=C(C)C)OC`: “inactive”.

For the molecule `O=C(Nc1ccccc1)c1cc(Cl)ccc1O`, the AC50 – broadly, the midpoint of the concentration-response curve, whichever way the signal moves – is 100 µM (active).

For the molecule `COc1ccc(C(=O)c2ccccc2)c(O)c1`, the outcome was inactive. As to `CCCCC(C=O)CC` (stereo not given), the result was inactive. Same read-out and setting: in the case of `CC(=O)OCc1ccccc1` it was “inactive”; in that of `Clc1cccnc1`, “inactive”. Regarding `Cc1cc(C)c(C=O)c(C)c1`, the result was inactive.

`CCOB(OCC)OCC`: the molecule was called inactive. Same read-out and setting: in the case of `CC(C)[N+](C)(CCOC(=O)C1c2ccccc2Oc2ccccc21)C(C)C` it was “inactive”; in that of `C[Si](C)(C)N[Si](C)(C)C`, “inactive”. Regarding `CCOC(=O)/C=C\C(=O)OCC`, the result was inactive. In the case of `O=C(O)C(F)(F)C(F)(F)C(F)(F)C(F)(F)C(=O)O`, the molecule was called inactive. Regarding `[Cl][Sc]([Cl])[Cl]`, the call was inactive. `Nc1ccc(C(=O)O)cc1`: the molecule was called inactive. With `O=C1CCCCCCCCCCCN1`, the molecule was called inactive. Take `O=S(=O)(O)c1ccc(N=Nc2c(O)ccc3ccccc23)cc1`: the result was inactive. Still for that read-out and setting: the same measure for `COc1nccnc1CC(C)C`: “inactive”; for `CC(=O)OCCc1ccccc1`: “inactive”.

Consider `CC(C)=CCCC(C)=CC#N`, for which the molecule was called inactive.

As to `CC(C)CO`, the outcome was inactive. With `N#Cc1ccc(C(c2ccc(C#N)cc2)n2cncn2)cc1`, the result was inactive. In the case of `Cc1ccc2c(c1)CCCN2`, the call was inactive. For the molecule `CCCCNC(=S)NCCCC`, the call was inactive. Still for that read-out and setting: in the case of `CC(C)COC(=O)CC(C(=O)OCC(C)C)S(=O)(=O)O` (stereo not given) it was “inactive”; in that of `Cc1noc(NS(=O)(=O)c2ccc(N)cc2)c1C`, “inactive”; in that of `CCCCC1C(=O)N(c2ccccc2)N(c2ccccc2)C1=O`, “inactive”.

For `C=CC(=O)O[C@H]1C[C@@H]2CC[C@@]1(C)C2(C)C`, the call was inactive.

In the case of `CCCCCCCCCCCCCc1ccccc1`, the call was inactive. Same read-out and setting: the same measure for `CCCC(CC)c1ccccc1` (stereo not given): “inactive”.

For the molecule `CC(CCC(=O)O)(c1ccc(O)cc1)c1ccc(O)cc1`, the call was inactive. Take `N#Cc1ccc(C2CCCc3cncn32)cc1` (stereo not given): the outcome was inactive. Turning to `C=CCOC(=O)c1ccc(C(=O)OCC=C)c(C(=O)OCC=C)c1`, the result was inactive. Same read-out and setting: the same measure for `O=C(C=Cc1ccccc1)OCCc1ccccc1`: “inactive”.
